PubChem BioAssay AID1347416 (National Center for Advancing Translational Sciences (NCATS), 2020)
About 1,600 (39%) of roughly 4,100 compounds were called active. Another 25% or so got no clear call; they are omitted. Calls follow the shape of the dose curve; as a rule, active = well fitted inhibition curve with a large enough effect; inconclusive = small, poorly fitted or top-dose-only effect; inactive = no such curve, though single readings can be large or run the other way. This is one part of the list.

Experiment: qHTS Validation assay for Inhibitors of Plasmodium falciparum Dd2 growth in vitro; also: nearly all actives have a fitted effect of over 70% in size
Settings: P. falciparum Dd2 in RBCs, SYBR Green growth, 72 h; series mostly up to 28.7 µM
Method in brief: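 P. falciparum Dd2-infected red blood cells (2.5% hematocrit, 0.3% parasitemia) grown 72 h at 37 °C under 5% O2 with compounds in a titration, 29 uM to 0.5 nM final. Growth read as SYBR Green-1 fluorescence after ~16 h lysis; artesunate 300 nM as positive control.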
Potency is read from the fitted curve at half-maximal effect.

Structure (SMILES) | Potency
Cc1noc(-c2cn(C3CCN(C(=O)C(C)Oc4ccc(Cl)cc4)CC3)nn2)n1 (stereo unspecified) | inactive
O=C(Nc1cccc(C(F)(F)F)c1)C1CCN(S(=O)(=O)c2cccc3nsnc23)CC1 | inactive
COc1ccc(C2Cn3nnc(C(=O)NCc4ccc(F)cc4Cl)c3CO2)cc1 (stereo unspecified) | inactive
N#Cc1cc(C#N)c(N2CCN(c3cccc(Cl)n3)CC2)nc1N | 3350 nM (active)
Cc1ccc(S(=O)(=O)c2nc(S(=O)(=O)c3ccccc3)sc2NCCCOC(C)C)cc1 | 596 nM (active)
CC1(C)Cc2c(c(N3CCOCC3)nc3snc(Br)c23)CO1 | 299 nM (active)
O=C(Nc1ccc(Cl)cc1)Nc1nc(-c2ccccc2O)cs1 | 6680 nM (active)
O=C(CCC1CCCN(Cc2cccn2-c2cccnc2)C1)Nc1ccccc1F (stereo unspecified) | 6680 nM (active)
COc1ccc(N2CCN(C(=O)CSc3nc(-c4ccc(C(C)C)cc4)no3)CC2)cc1 | 531 nM (active)
CC(C)CC(NC(=O)C(NC(=O)OC(C)(C)C)C(C)C)C(=O)NC(CCC(=O)OCc1ccccc1)C(N)=O (stereo unspecified) | 8410 nM (active)
CCN(Cc1ccccc1)C(=O)CCC[C@@H]1[C@H]2CCCN3CCC[C@@H](CN1C(=O)c1ccccc1)[C@@H]23 | 13300 nM (active)
CCOc1cc(NC(=S)NC)c(OCC)cc1NC(=O)c1ccco1 | inactive
CCOC(=O)C1CCN(C(=O)c2c(C)oc3c2C(=O)c2ccccc2C3=O)CC1 | 531 nM (active)
CN1CCN(C(=O)c2ccc3c(c2)N(Cc2c(F)cccc2Cl)C(=O)c2ccccc2S3)CC1 | 59.6 nM (active)
CN(C)C(=O)N1CCCC(C(=O)NCc2nc(C3CCCCC3)no2)C1 (stereo unspecified) | inactive
CNC(=O)[C@@H]1CN(C(=O)c2cc(OC)cc(OC)c2)C[C@H]1COC | inactive
Cn1nc(C(F)(F)F)c(Cl)c1C(=O)N[C@@H]1CCNC[C@H]1O | inactive
CCCCOC(=O)N1CCC(N2CCCC(C(=O)N3CCOCC3)C2)CC1 (stereo unspecified) | inactive
Cc1ccc(C(=O)N2CCC(c3c[nH]c4ccccc34)(c3c[nH]c4ccccc34)CC2)cc1 | 8410 nM (active)
O=C(Nc1ccc2c(c1)C(=O)N1CCC[C@H]1C(=O)N2)c1cc(-c2ccccc2)n[nH]1 | inactive
COc1ccccc1Nc1cnc2ccc(-c3ccc(OC)c(OC)c3)nn12 | 1530 nM (active)
COc1cccc(CN2CCCN(Cc3ccncc3)C(c3ccccc3)CC(=O)NCC2)c1 (stereo unspecified) | 7500 nM (active)
CC(C)OCCCNc1sc(S(=O)(=O)c2ccccc2)nc1S(=O)(=O)c1ccc(Cl)cc1 | 266 nM (active)
Cc1ccc(NC(=O)CSc2nc(-c3ccco3)cc(C(F)(F)F)n2)c(C)c1 | inactive
COc1ccc(Cn2c(=O)c3cccnc3n(CC(=O)Nc3ccc(C)c(F)c3)c2=O)cc1 | inactive
COc1ccc(C(C)NC(=S)NC2CCCC2)cc1OC (stereo unspecified) | 6680 nM (active)
